Source: the supplement of paper PMC10498489
Screen size: about 2,300 compounds; about 330 (14%) showed activity. Only a sample is shown. A number with no mark means an inactive call.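 How the source made its calls: active = median modified Z-score above 1.96; inactive = 1.96 or below.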

The molecules below were run on HepG2 Srxn1-GFP reporter cells (+30 nM CDDO-Me) (assay: Srxn1-GFP intensity median modified Z-score relative to plate median; higher = stronger NRF2 / oxidative stress reporter activation, active = hit call of the paper). Details: 10 µM; exposure time: 24h.
How it was run: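 Per-cell cytoplasmic GFP was measured on confocal images of formaldehyde-fixed, Hoechst-stained HepG2 Srxn1-GFP BAC reporter cells, excluding images with fewer than 100 cells. Before this, the cells (20,000 per well, 96-well plates) were co-exposed for 24 h to compound at 10 μM and an NRF2 activator at 30 nM with ≤0.1% DMSO, in three replicate plates. Each value is the median over replicates of the per-plate modified Z-score of GFP intensity. That score was scaled with 1.4826 × median absolute deviation.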

Compared with O=C(O)CCC(=O)OC[C@@H](NC(=O)C(Cl)Cl)[C@H](O)c1ccc([N+](=O)[O-])cc1 [euspeclibcmpd2230], C[C@]12CCC(=O)CC1=CCC1C2[C@@H](O)C[C@@]2(C)C1CC[C@]2(O)C(=O)COC(=O)CCC(=O)O (some centres not stated) [euspeclibcmpd152] is lower in “Srxn1-GFP intensity median modified Z-score” value: -0.0902 for the first, -0.766 for the second.

First: NC(CSCSCC(N)C(=O)O)C(=O)O (configuration not stated) [euspeclibcmpd1615]
Second: CCNC(=O)CCC(N)C(=O)O (configuration not stated) [euspeclibcmpd2170]
The “Srxn1-GFP intensity median modified Z-score” value of the first is lower: -0.0888 for the first, -0.00834 for the second.

First: CC1CCC2(C(=O)O)CCC3(C)C(=CCC4C5(C)CC(O)C(O)C(C)(CO)C5CCC43C)C2C1C (configuration not stated) [euspeclibcmpd1959]
Second: C[C@@H]1CCC2[C@](C)(CO)[C@@H](O)CC[C@]2(C)[C@@]12CC[C@@](CO)(CCO)O2 (some centres not stated) [euspeclibcmpd1570]
The “Srxn1-GFP intensity median modified Z-score” value of the first is lower: -0.237 for the first, -0.216 for the second.

Compared with N=C(N)c1ccc(N=NNc2ccc(C(=N)N)cc2)cc1 [euspeclibcmpd1093], CC(C)(Oc1ccc(C(=O)c2ccc(Cl)cc2)cc1)C(=O)O [euspeclibcmpd2188] is lower in “Srxn1-GFP intensity median modified Z-score” value: 0.338 for the first, -0.278 for the second.

First: CCCCCCOc1ccccc1C(N)=O [euspeclibcmpd1139]
Second: NC(COCc1ccccc1)C(=O)O (configuration not stated) [euspeclibcmpd2285]
The “Srxn1-GFP intensity median modified Z-score” value of the first is higher: 0.59 for the first, -0.141 for the second.

Compared with CCOc1cc(/C=C/C(=O)O)ccc1OC, CC(=O)COc1ccc2c(C)cc(=O)oc2c1 is higher in “Srxn1-GFP intensity median modified Z-score” value: 0.394 for the first, 1.43 for the second.

First: CN(C)C1C(=O)C(C(=O)NCN2CCCC2)C(=O)C2(O)C(=O)C3C(=O)c4c(O)cccc4C(C)(O)C3CC12 (configuration not stated) [euspeclibcmpd1955]
Second: C[C@]12C=CC(=O)CC1=CCC1C2C(=O)C[C@@]2(C)C1CC[C@]2(O)C(=O)CO (some centres not stated) [euspeclibcmpd243]
The “Srxn1-GFP intensity median modified Z-score” value of the first is lower: -0.368 for the first, -0.188 for the second.

First: CC(=O)OC1CCC23C(=O)OC45CCC(c6coc(O)c6)C4(C)CCC2C5CCC3(O)C1 (configuration not stated) [euspeclibcmpd1387]
Second: CCOC(=O)O[C@]1(C(=O)COC(=O)CC)CCC2C3CC=C4CC(=O)C=C[C@]4(C)C3[C@@H](O)C[C@@]21C (some centres not stated) [euspeclibcmpd1145]
The “Srxn1-GFP intensity median modified Z-score” value of the first is lower: -1.25 for the first, -0.25 for the second.

First: [Cl][Ca][Cl] [euspeclibcmpd2470]
Second: O=c1[nH]cnc2[nH]ncc12 [euspeclibcmpd15]
The “Srxn1-GFP intensity median modified Z-score” value of the first is higher: 1.27 for the first, 0.378 for the second.

Going from CON=C1CN(c2nc3c(cc2F)c(=O)c(C(=O)O)cn3C2CC2)CC1CN (configuration not stated) [euspeclibcmpd871] to CC1=C(C(=O)O)N2C(=O)C(=NC(=O)C(N)C3CC=CCC3)C2SC1 (configuration not stated) [euspeclibcmpd49], the “Srxn1-GFP intensity median modified Z-score” value falls from -0.00523 to -0.299.

Compared with CN(C)CC(=O)OCC(=O)C(O)C(O)C(O)C(O)O (configuration not stated) [euspeclibcmpd2264], CC(=O)NC(CC(C)C)C(=O)O (configuration not stated) [euspeclibcmpd1070] is higher in “Srxn1-GFP intensity median modified Z-score” value: -0.422 for the first, -0.124 for the second.

Compared with COc1ccc(CCN2CCC(N=c3[nH]c4ccccc4n3Cc3ccc(F)cc3)CC2)cc1 [euspeclibcmpd1296], OC(COC(c1ccccc1)c1ccccc1)CN1CCN(/C=C/Cc2ccccc2)CC1 (configuration not stated) is higher in “Srxn1-GFP intensity median modified Z-score” value: -0.744 for the first, 0.401 for the second.

Going from Cc1c(NC(=O)CCc2cccnc2)c(=O)n(-c2ccccc2)n1C to O=C(CCc1ccccc1)NCCO, the “Srxn1-GFP intensity median modified Z-score” value rises from 1.03 to 1.29.

Going from COc1ccc([C@@H]2CC(=O)c3c(O)cc(O[C@@H]4O[C@H](CO[C@H]5O[C@@H](C)[C@H](O)[C@@H](O)[C@H]5O)[C@@H](O)[C@H](O)[C@H]4O)cc3O2)cc1O [euspeclibcmpd1499] to O=C(O[C@@H]1Cc2c(O)cc(O)cc2O[C@@H]1c1cc(O)c(O)c(O)c1)c1cc(O)c(O)c(O)c1 [euspeclibcmpd1546], the “Srxn1-GFP intensity median modified Z-score” value rises from -0.332 to 1.25.

First: C=C[C@@](C)(O)CCC1C(=C)C[C@H](O)C2C(C)(C)CCCC12C (some centres not stated) [euspeclibcmpd2065]
Second: Cc1cc(CC(C)CC(C)(C)C)n(O)c(=O)c1 (configuration not stated) [euspeclibcmpd627]
The “Srxn1-GFP intensity median modified Z-score” value of the first is higher: 0.497 for the first, 0.455 for the second.

Compared with CNC(CC(=O)O)C(=O)O (configuration not stated) [euspeclibcmpd1746], O=C(NC(Cc1cc(=O)[nH]c2ccccc12)C(=O)O)c1ccc(Cl)cc1 (configuration not stated) [euspeclibcmpd1178] is higher in “Srxn1-GFP intensity median modified Z-score” value: -0.42 for the first, 0.0863 for the second.

Going from CN1CCN(C(c2ccccc2)c2ccccc2)CC1 [euspeclibcmpd77] to CN(CCOC(c1ccccc1)c1ccccc1)S(C)(=O)=O, the “Srxn1-GFP intensity median modified Z-score” value rises from 0.846 to 1.57.

Going from CC(C)NS(=O)(=O)C1CCN(C(=O)CCS(=O)(=O)C2CCCC2)C1 (configuration not stated) to CCCc1nc(C)c2c(=O)[nH]c(-c3cc(S(=O)(=O)N4CCN(CC)CC4)ccc3OCC)nn12 [euspeclibcmpd760], the “Srxn1-GFP intensity median modified Z-score” value falls from 1.14 to -0.393.

Going from CC(C)Cn1cnc2c(=N)[nH]c3ccccc3c21 [euspeclibcmpd542] to N=c1c2c([nH]c3ccccc13)CCCC2 [euspeclibcmpd944], the “Srxn1-GFP intensity median modified Z-score” value rises from -0.55 to -0.0541.

First: CC(=O)N=c1[nH]nc(S(N)(=O)=O)s1 [euspeclibcmpd48]
Second: CC(=O)Nc1cc2ccccc2oc1=O [euspeclibcmpd1797]
The “Srxn1-GFP intensity median modified Z-score” value of the first is higher: 0.382 for the first, 0.241 for the second.

Going from O=C(Oc1cc(O)cc2c1CC(OC(=O)c1cc(O)c(O)c(O)c1)C(c1cc(O)c(O)c(O)c1)O2)c1cc(O)c(O)c(O)c1 (configuration not stated) [euspeclibcmpd1839] to CCCCCCOC(=O)N=C(N)c1ccc(NCc2nc3cc(C(=O)N(CCC(=O)OCC)c4ccccn4)ccc3n2C)cc1 [euspeclibcmpd2169], the “Srxn1-GFP intensity median modified Z-score” value rises from -0.336 to 0.57.

Going from CCCCCCCCCCCCCCCC(=O)OCC(O)c1oc(O)c(O)c1O (configuration not stated) [euspeclibcmpd862] to CCCC(=O)N=c1[nH]cnc2c1ncn2C1O[C@@H]2COP(=O)(O)O[C@H]2[C@H]1OC(=O)CCC (some centres not stated) [euspeclibcmpd1111], the “Srxn1-GFP intensity median modified Z-score” value rises from -0.777 to 0.97.

First: Cc1c2oc3c(C)ccc(C(=O)OC(C)C4NC(=O)C(C(C)C)N(C)C(=O)CN(C)C(=O)C5CCCN5C(=O)C(C(C)C)NC4=O)c3[nH]c-2c(C(=O)OC(C)C2NC(=O)C(C(C)C)N(C)C(=O)CN(C)C(=O)C3CCCN3C(=O)C(C(C)C)NC2=O)c(=N)c1=O (configuration not stated) [euspeclibcmpd955]
Second: COc1ccc(-c2coc3c4c(c(CC=C(C)C)c(OC)c3c2=O)OC(C)(C)C=C4)cc1OC [euspeclibcmpd2197]
The “Srxn1-GFP intensity median modified Z-score” value of the first is lower: -2.39 for the first, -0.274 for the second.

First: CN1CCN(CCCN2c3ccccc3Sc3ccc(C(F)(F)F)cc32)CC1 [euspeclibcmpd306]
Second: OCCN1CCN(CCCN2c3ccccc3Sc3ccc(Cl)cc32)CC1 [euspeclibcmpd640]
The “Srxn1-GFP intensity median modified Z-score” value of the first is higher: 0.328 for the first, -1.43 for the second.

Compared with CN(C)CCCN1c2ccccc2Sc2ccccc21 [euspeclibcmpd252], CNCCCN1c2ccccc2CCc2ccccc21 [euspeclibcmpd86] is higher in “Srxn1-GFP intensity median modified Z-score” value: 0.744 for the first, 1.22 for the second.

Compared with C/C(=C(/CCOP(=O)(O)O)SC(=O)c1ccccc1)N(C=O)Cc1c[nH]c(C)nc1=N [euspeclibcmpd1052], CCCCNC(=O)c1ccc(NC(C)=O)cc1 is lower in “Srxn1-GFP intensity median modified Z-score” value: 1.09 for the first, 0.99 for the second.

Going from Cc1nnc(SC=C2CSC3C(NC(=O)Cn4cnnn4)C(=O)N3C2C(=O)O)s1 (configuration not stated) [euspeclibcmpd2337] to Cc1cc(C)cc(-c2nnc(SCc3csc(Nc4ccccc4)n3)o2)c1, the “Srxn1-GFP intensity median modified Z-score” value falls from 0.336 to 0.289.

For O=c1c2ccccc2[nH]c2ccccc12, the “Srxn1-GFP intensity median modified Z-score” value was 0.588.

N=C(N)c1ccc(OCCCCCOc2ccc(C(=N)N)cc2)cc1 [euspeclibcmpd1040] was tested, and the “Srxn1-GFP intensity median modified Z-score” value was 12.5 (active).
For CC12CCC(=O)N1C(C(=O)NCCCNS(C)(=O)=O)CS2 (configuration not stated), the “Srxn1-GFP intensity median modified Z-score” value was 2.02 (active).
For N#CCC(=O)NN [euspeclibcmpd1098], the “Srxn1-GFP intensity median modified Z-score” value was 3.08 (active).
C=C[C@](C)(O)CC[C@@H]1[C@@]2(C)CCCC(C)(C)[C@@H]2CC[C@]1(C)O [euspeclibcmpd2213] was tested, and the “Srxn1-GFP intensity median modified Z-score” value was 2.3 (active).
For O=C(OC[C@H]1O[C@H](OC(=O)c2cc(O)c(O)c(OC(=O)c3cc(O)c(O)c(O)c3)c2)[C@H](OC(=O)c2cc(O)c(O)c(OC(=O)c3cc(O)c(O)c(O)c3)c2)[C@@H](OC(=O)c2cc(O)c(O)c(OC(=O)c3cc(O)c(O)c(O)c3)c2)[C@@H]1OC(=O)c1cc(O)c(O)c(OC(=O)c2cc(O)c(O)c(O)c2)c1)c1cc(O)c(O)c(OC(=O)c2cc(O)c(O)c(O)c2)c1 [euspeclibcmpd649], the “Srxn1-GFP intensity median modified Z-score” value was 8.09 (active).
CN1CCN(CCCN2c3ccccc3Sc3ccc(Cl)cc32)CC1 [euspeclibcmpd249] was tested, and the “Srxn1-GFP intensity median modified Z-score” value was 3.78 (active).
With CNCCCN1c2ccccc2Sc2ccccc21 the “Srxn1-GFP intensity median modified Z-score” value was 2.13 (active).
For CC(C)=CCCC1(C)C=Cc2c(O)c3c(c(CC=C(C)C)c2O1)OC12C(CC4CC1C(C)(C)OC2(C=CC(C)C(=O)O)C4O)C3=O (configuration not stated) [euspeclibcmpd1941], the “Srxn1-GFP intensity median modified Z-score” value was 50.9 (active).
With CC(C)=CCCC1(C)C=Cc2c(O)c3c(c(CC=C(C)C)c2O1)OC12C(=CCCC1C(C)(C)O[C@@]2(C=CC(C)C(=O)O)C(=O)O)C3=O (some centres not stated) [euspeclibcmpd1701] the “Srxn1-GFP intensity median modified Z-score” value was 6.67 (active).
For COC(=O)C(C)=CCC12OC(C)(C)C3CC(=CC4C(=O)c5c(OC)c6c(c(CC=C(C)C)c5OC431)OC(C)(CCC=C(C)C)C=C6)C2=O (configuration not stated) [euspeclibcmpd2284], the “Srxn1-GFP intensity median modified Z-score” value was 55.9 (active).
For CC(C)=CCCC1(C)C=Cc2c(O)c3c(c(CC=C(C)C)c2O1)OC12C(=CC4CC1C(C)(C)OC2(C=CC(C)C(=O)O)C4=O)C3=O (configuration not stated) [euspeclibcmpd1425], the “Srxn1-GFP intensity median modified Z-score” value was 127 (active).
N=c1c2ccccc2[nH]c2ccccc12 [euspeclibcmpd350] was tested, and the “Srxn1-GFP intensity median modified Z-score” value was 15 (active).
